HT1080 IDH1KD tx = toxicity to HT-1080 IDH1 knockdown cells (counter line); actives 2% (n = 360,000); HT-1080 IDH1 knockdown viability, ATP luminescence, 48 h; Potency, µM (doses to about 46.1 µM), for inactives: at the top dose activity, negative = toxicity, usual class: cytotoxic; AID 686971;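 note: 0% = DMSO wells and -100% = cell-free medium wells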
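HT-1080-IDH1KD cells (IDH1 knocked down), 750/well in RPMI with 5% FBS, treated with compound 48 h at 37 degrees C. Viability by CellTiter-Glo luminescence, normalised to DMSO and no-cell wells; concentration-response curves classed.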
TDP1 cell noCPT = qHTS for Inhibitors of human tyrosyl-DNA phosphodiesterase 1 (TDP1): qHTS in cells in absence of CPT. DT40 Tdp1-/- hTDP1 cells, no CPT, ATP luminescence, 48 h. Potency, µM (titrated, usually from 46.2 µM), inactives show at the highest dose activity change, negative = growth inhibition, hits mostly inhibitors. actives 15% (n = 420,000); note: % is set by controls: 0 for no effect and ±100 for the full control effect; nearly all actives have a fitted effect of over 55% in size
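Readout: luminescence from CellTiter-Glo after 30 min in the dark at RT. Cells: DT40 Tdp1-/- with stable hTDP1, 400/well. Exposure: compounds alone, ≥48 hr, 37 °C.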
HT1080NT lethal = kills 2HG-producing HT-1080-NT fibrosarcoma cells; HT-1080-NT fibrosarcoma viability, CellTiter-Glo ATP luminescence, 48 h; Potency, µM (doses to about 46.1 µM), for inactives: at the highest dose activity, negative = less viability, usual class: cytotoxic; actives 1.6% (n = 360,000); AID 686970;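 note: NT is the 2HG producing partner of a matched IDH1 knockdown line; 0% = DMSO-treated cells and -100% = media-only wells without cells; nearly all actives have a fitted effect of over 55% in size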
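A 48-hour cytotoxicity screen used HT-1080-NT cells plated 2 hours before compound delivery. ATP-based CellTiter-Glo luminescence measured viability, normalized to DMSO and no-cell controls.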
TGFb SMAD3 inh = TGF-b pathway inhibition; Potency, µM (highest dose often 46.1 µM), for the others: at the highest dose activity, negative = inhibition, actives largely listed as inhibitors; HepG2 CAGA-GFP TGF-b/SMAD3 reporter, GFP fluorescence, 18 h; TGF-beta stimulated, 500 pg/mL final; actives 1.2% (n = 410,000); note: % is set by controls: 0 for no effect and ±100 for the full control effect; nearly all actives have a fitted effect of over 65% in size
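HEPG2 CAGA-GFP, 1000 cells/well; 2 h settle, 37 C; cpd via pin tool; TGF-b 500 pg/mL final; 18 h, 37 C; GFP imaging ex488/em500-530; %Activity normalised to -TGF-b and +DMSO controls; CRC fit, curve class.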
HepG2 tox = counter-screen for TGF-b inhibitors: cytotoxicity in HepG2 cells; AID 588856; actives 0.76% (n = 410,000); HepG2 CAGA-GFP viability, ATP luminescence, 18 h; Potency, µM (titrated, usually from 46.1 µM), inactives show at the top dose activity change, negative = cytotoxicity, hits mostly cytotoxic
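HepG2 CAGA-GFP cells (1000/well, DMEM with 1% FBS) received compound, then TGF-beta at 500 pg/mL final, and were incubated 18 hours at 37 degrees C. Viability was read by CellTiter-Glo luminescence. Media-only wells were set as complete cell-killing and DMSO as no toxicity.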
DT40 TDP1 CPT = growth inhibition of DT40 Tdp1-/-;hTDP1 cells with camptothecin (screen for TDP1 inhibitors). chicken DT40 Tdp1-/-;hTDP1 cells + 20 nM CPT, ATP luminescence, 48 h. Potency, µM (titrated, usually from 46.2 µM), for the others: at the highest dose activity change, negative = growth inhibition, hits mostly inhibitors. actives 12% (n = 420,000); note: % is set by controls: 0 for no effect and ±100 for the full control effect; nearly all actives have a fitted effect of over 55% in size
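Cell growth measured by CellTiter-Glo luminescence after a minimum 48 h, 37 C compound exposure with 20 nM CPT in Tdp1-knockout DT40 cells stably expressing hTDP1, seeded 400/well; qHTS titration format.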
Active calls of the source: *; ? = inconclusive; · = not tested or not shown; ! = a repeat was not active; [ ] = another dose, or the depositor's remark. Sampled rows, rich in hits. Any-hit rate of the full collection: about 17%. Calls come from the whole dose curve; as a rule, active = well fitted curve in the direction sought with a large enough effect; inconclusive = small, poorly fitted or top-dose-only effect, or another doubt; inactive = no such curve, though single readings can be large; an effect the other way counts as inactive or inconclusive. Potency is the fitted concentration of half-maximal effect.

SMILES	HT1080 IDH1KD tx	TDP1 cell noCPT	HT1080NT lethal	TGFb SMAD3 inh	HepG2 tox	DT40 TDP1 CPT
CSc1ccc(/C=N/N(C)S(=O)(=O)c2ccc(C)cc2)cc1	1%	7.3µM*	2%	0%	-2%	?
CCS(=O)(=O)N1Cc2cc(C(=O)NCCOC)nc(-c3cccc(-c4ccncc4)c3)c2[C@H]1CCO	-10%	-3%	2%	·	·	-11%
Cc1ccc2ccccc2n1	·	5%	·	4%	1%	5%
CCN=c1scc(C)n1/N=C/c1ccc(O)c(O)c1O	-8%	7.3µM*	-6%	-23%	-15%	15µM*
CCC1C(=O)C(C)(C)C(=O)OC1c1ccc([N+](=O)[O-])cc1 (stereo not drawn)	13%	-2%	19%	-7%	-11%	37%
CCOc1ccccc1NS(=O)(=O)c1ccc2c(c1)CC(C)N2C(=O)C1CC1 (stereo not drawn)	·	15µM*	·	?	-26%	?
Cc1ccc(NC(=S)N/N=C/c2c(Cl)cccc2Cl)c(C)c1	0.52µM*	1.5µM*	?	-28%	4%	1.3µM*
COc1cccc(CNc2nc3cc(-c4ccc(C(=O)N5CCN(C)CC5)cc4)sc3c(=O)n2C)c1	15µM*	?	23µM*	?	-44%	21µM*
CCOC1=C2CN(S(=O)(=O)c3ccc(C)cc3)[C@H](c3ccccc3)C[C@@H]2N(S(=O)(=O)c2ccc(Br)cc2)[C@H](c2ccccc2)C1	1%	12µM*	21%	-5%	1%	?
COC(=O)C1(C(=O)OC)C[C@H](/C=C/c2ccccc2)N(Cc2ccccc2OC)[C@@H]1c1ccc(F)cc1	-1%	?	-15%	·	·	?
CCCCN(C)CCCNC(=O)Cn1ncc2c3ccccc3n(Cc3cc(C)ccc3C)c2c1=O	·	2.9µM*	·	?	-26%	2.6µM*
CCC(C)NC(=O)c1cn(CC)c2ccc(S(=O)(=O)N3CCc4ccccc4C3)cc2c1=O (stereo not drawn)	·	?	·	?	-25%	21µM*
O=Cc1cn(-c2ccccc2)nc1-c1cccc([N+](=O)[O-])c1	8%	?	11%	5%	-8%	?
COc1cccc(NC(=O)Cn2c(=O)n(-c3ccc(CC(=O)NCC4CCCO4)cc3)c(=O)c3ccccc32)c1 (stereo not drawn)	·	?	·	-20%	2%	-18%
Cc1cccc(NC(=O)c2cccc(S(=O)(=O)N(C)C3CCCCC3)c2)n1	3%	?	2%	-9%	-10%	?
O=C(O)c1cc(S(=O)(=O)N2CCCc3ccccc32)ccc1Cl	4%	0%	15%	39%	7%	-8%
COc1nc2c(C)cccc2cc1-c1noc(-c2ccco2)n1	-3%	0.15µM*	-2%	10%	11%	-43%
Cc1cc(C(=O)NC2CCCCCCC2)ccc1[N+](=O)[O-]	-2%	?	-4%	5%	-6%	?
CSc1nnc(CCNC(=O)c2ccccc2C(F)(F)F)n1-c1ccc(F)cc1	·	-7%	·	·	·	18%[9.04 µM]
CCC(c1nnnn1C(C)(C)CC)N(CCCN1CCOCC1)Cc1cc2cccc(C)c2[nH]c1=O (stereo not drawn)	3%	?	6%	?	-25%	14µM*
COc1cc(/C=C/C(=O)N2CC(C)OC(C)C2)cc(OC)c1OC (stereo not drawn)	-2%	-8%	16%	19%	-14%	0%
NS(=O)(=O)c1ccc(NC(=S)NC(=O)C2CCCC2)cc1	8%	12%	1%	1%	5%	-6%
COc1ccc(CCNC(=O)C/C(C)=N/NC(=O)c2cnccn2)cc1	1%	13%	15%	10%	2%	-2%
CCOC(=O)c1nc(Nc2ccc(Nc3ccccc3)cc2)c2ccccc2n1	?	7.3µM*	-29%	-26%	-19%	13µM*
NC(=S)N/N=C/c1ccc2cccc(OCc3ccccc3)c2n1	-10%	29µM*	-18%	0%	-7%	?
SMILES	HT1080 IDH1KD tx	TDP1 cell noCPT	HT1080NT lethal	TGFb SMAD3 inh	HepG2 tox	DT40 TDP1 CPT
CCC(c1nnnn1CCOC)N(Cc1ccc(C)cc1)Cc1cc2cc(OC)ccc2[nH]c1=O (stereo not drawn)	-3%	7.3µM*	-2%	11%	-2%	?
CC1CCN(S(=O)(=O)c2cc(C(=O)N3CCN(c4ccccc4)CC3)ccc2Br)CC1	?	15µM*	-10%	-16%	-13%	23µM*
CC(C)N1CC2(CC(c3ccc(Cl)cc3Cl)=NO2)CN1C(=O)c1ccc(C(C)(C)C)cc1 (stereo not drawn)	3%	12µM*	-3%	-3%	-2%	15µM*
Cc1ccc(NC(=S)N(CCN(C)C)Cc2cc3cc(C)cc(C)c3[nH]c2=O)cc1	-12%	4.6µM*	-10%	-9%	-24%	?
CCC1CN(C(=O)Nc2ccc(C(=O)O)cc2)c2cc(Cl)ccc2O1 (stereo not drawn)	·	-29%	·	-27%	-32%	-27%
C[C@H](NC(=O)c1nc[nH]c1C(=O)N[C@@H](CCCCNC(=O)OC(C)(C)C)C(=O)OC(C)(C)C)c1ccccc1	?	23µM*	?	?	-4%	?
Cc1ccccc1NC(=S)N1CCN(c2ccccc2Cl)CC1	-9%	12µM*	-8%	-1%	2%	15µM*
COc1ccc(CCNC(=O)c2ccc(N(C)S(=O)(=O)c3ccccc3)cc2)cc1	1%	?	-13%	9%	4%	?
O=S(=O)(c1ccccc1)c1nc(-c2ccco2)oc1NCc1cccnc1	0%	-12%	1%	-7%	11µM*	26%
CCCCOCCCNC(=O)C[C@@H]1C[C@@]2(C(=O)OCC)CCC=C2N(CCC2=CCCCC2)C1=O	-26%	?	-2%	·	·	?
CC(C)N1CC2(CC(c3ccccc3C(F)(F)F)=NO2)CN1C(=O)c1ccc(C(C)(C)C)cc1 (stereo not drawn)	-13%	21µM*	-7%	-29%	-26%	16µM*
COc1ccccc1NC(=O)c1oc2ccccc2c1NC(=O)c1c(F)cccc1F	·	?	·	-4%	-3%	?
COc1ccc(CN2CCCC(CO)(Cc3ccc(F)cc3)C2)cc1C (stereo not drawn)	-15%	?	-1%	-10%	-53%	?

Screening results deposited in PubChem BioAssay by National Center for Advancing Translational Sciences (NCATS).
